# Laboratory results published in PubChem BioAssay (EPA / NIEHS).
# Active and inactive are the calls of the source. How the source made its calls: active means hit-call score of the fitted dose curve at least 0.9, where 1 is the maximum; inactive means score below 0.9.
# Experiments:
# Conditions in all cases: mRNA level, 48 h; actives raise or lower the signal
# [1] = read-out: Cytochrome P450 (CYP24A1), CYP24A1 (gene 1591); experiment: LTEA_HepaRG_CYP24A1: Life Technologies and Expression Analysis (LTEA) Assay for Cytochrome P450 (CYP24A1) using HepaRG (AID 2283478)
# Method in brief: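 Gene expression of CYP24A1 by TaqMan qRT-PCR in HepaRG after 48 h treatment, highest concentration 100 uM; activity fitted in both directions relative to DMSO vehicle.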
# [2] = read-out: Cytochrome P450 (CYP1A2), CYP1A2 (gene 1544); experiment: LTEA_HepaRG_CYP1A2: Life Technologies and Expression Analysis (LTEA) Assay for Cytochrome P450 (CYP1A2) using HepaRG (AID 2283479)
# Method in brief: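 In duplicate wells, HepaRG cultures maintained in 0.5% DMSO were treated 48 h across an 8-point, half-log series topping at 100 uM; phenobarbital (1 mM) served as induction control. Expression was read by qRT-PCR.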
# [3] = read-out: cysteine-aspartic acid protease (CASP8), CASP8 (gene 841); experiment: LTEA_HepaRG_CASP8: Life Technologies and Expression Analysis (LTEA) Assay for cysteine-aspartic acid protease (CASP8) using HepaRG (AID 2283480)
# Method in brief: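 Differentiated human HepaRG cells, plated 48 h then switched to serum-free induction medium, were exposed in duplicate for 48 h to 8 half-log concentrations up to 100 uM in 0.5% DMSO. CASP8 mRNA was quantified by qRT-PCR, normalized to ACTB/GAPDH/POLR2A.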
# [4] = read-out: Cytochrome P450 (CYP2B6), CYP2B6 (gene 1555); experiment: LTEA_HepaRG_CYP2B6: Life Technologies and Expression Analysis (LTEA) Assay for Cytochrome P450 (CYP2B6) using HepaRG (AID 2283481)
# Method in brief: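 Human HepaRG, 48 h dosing, 0.5% DMSO vehicle, top dose 100 uM. CYP2B6 transcript by qRT-PCR, housekeeping-normalized, bidirectional curve fit.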
# [5] = read-out: Cytochrome P450 2C19 (Homo sapiens) (UniProt P33261); experiment: LTEA_HepaRG_CYP2C19: Life Technologies and Expression Analysis (LTEA) Assay for CYP2C19 using HepaRG (AID 2283482)
# Method in brief: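 Endpoint: CYP2C19 mRNA change, bidirectional fit vs 0.5% DMSO. Cells: HepaRG, 48 h exposure, eight-point series topping at 100 uM. Quantitation: qRT-PCR normalized to ACTB, GAPDH, POLR2A.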
# [6] = read-out: CYP2C8 (gene 1558); experiment: LTEA_HepaRG_CYP2C8: Life Technologies and Expression Analysis (LTEA) Assay for CYP2C8 using HepaRG (AID 2283483)
# Method in brief: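 Differentiated human HepaRG cells were exposed for 48 h in serum-free induction medium to eight half-log concentrations up to 100 uM in 0.5% DMSO, in duplicate. CYP2C8 mRNA was measured by TaqMan qRT-PCR, normalized to ACTB, GAPDH and POLR2A, and fitted bidirectionally against DMSO.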
# [7] = read-out: CYP2C9 (gene 1559); experiment: LTEA_HepaRG_CYP2C9: Life Technologies and Expression Analysis (LTEA) Assay for CYP2C9 using HepaRG (AID 2283484)
# Method in brief: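 Differentiated human HepaRG cells were exposed 48 h in serum-free induction medium to eight half-log concentrations up to 100 uM in 0.5% DMSO. CYP2C9 mRNA was measured by qRT-PCR, normalized to ACTB, GAPDH and POLR2A, and fitted bidirectionally against DMSO.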
# [8] = read-out: CYP2E1 (gene 1571); experiment: LTEA_HepaRG_CYP2E1: Life Technologies and Expression Analysis (LTEA) Assay for CYP2E1 using HepaRG (AID 2283485)
# Method in brief: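 HepaRG cells, plated 48 h, then exposed 48 h in serum-free induction medium to eight half-log concentrations from 100 uM in 0.5% DMSO, duplicate. CYP2E1 mRNA by qRT-PCR, normalized to ACTB/GAPDH/POLR2A; bidirectional fit versus DMSO.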
# [9] = read-out: CYP4A11 (gene 1579); experiment: LTEA_HepaRG_CYP4A11: Life Technologies and Expression Analysis (LTEA) Assay for CYP4A11 using HepaRG (AID 2283486)
# Method in brief: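 Human hepatic HepaRG cultures receive duplicate 48 h exposures across a concentration-response series topping at 100 uM. Expression changes in CYP4A11 are measured by qRT-PCR relative to DMSO controls.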
# [10] = read-out: Cytochrome P450 3A4 (Homo sapiens) (UniProt P08684); experiment: LTEA_HepaRG_CYP3A4: Life Technologies and Expression Analysis (LTEA) Assay for CYP3A4 using HepaRG (AID 2283487)
# Method in brief: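 HepaRG, 48 h exposure, 8-pt CRC from 100 uM (half-log), 0.5% DMSO, duplicates; serum-free induction medium. Readout: CYP3A4 mRNA, qRT-PCR, ACTB/GAPDH/POLR2A normalization. Bidirectional fit vs DMSO.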
# Cytochrome P450 2C19 (Homo sapiens), sequence (P33261 whole entry, looked up): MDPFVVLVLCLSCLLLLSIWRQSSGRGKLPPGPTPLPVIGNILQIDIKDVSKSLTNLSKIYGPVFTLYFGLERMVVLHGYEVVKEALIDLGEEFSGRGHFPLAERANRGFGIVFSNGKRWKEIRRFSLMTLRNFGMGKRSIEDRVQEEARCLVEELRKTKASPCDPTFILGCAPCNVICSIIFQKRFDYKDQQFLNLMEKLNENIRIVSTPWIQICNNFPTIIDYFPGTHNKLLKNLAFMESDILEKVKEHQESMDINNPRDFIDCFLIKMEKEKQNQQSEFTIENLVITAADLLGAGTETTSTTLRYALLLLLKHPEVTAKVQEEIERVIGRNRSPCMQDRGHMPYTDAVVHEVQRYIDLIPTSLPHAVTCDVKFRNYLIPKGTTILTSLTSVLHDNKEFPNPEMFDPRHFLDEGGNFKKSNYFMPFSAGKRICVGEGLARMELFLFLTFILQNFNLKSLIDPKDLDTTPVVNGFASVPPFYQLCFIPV
# Cytochrome P450 3A4 (Homo sapiens), sequence (P08684 whole entry, looked up): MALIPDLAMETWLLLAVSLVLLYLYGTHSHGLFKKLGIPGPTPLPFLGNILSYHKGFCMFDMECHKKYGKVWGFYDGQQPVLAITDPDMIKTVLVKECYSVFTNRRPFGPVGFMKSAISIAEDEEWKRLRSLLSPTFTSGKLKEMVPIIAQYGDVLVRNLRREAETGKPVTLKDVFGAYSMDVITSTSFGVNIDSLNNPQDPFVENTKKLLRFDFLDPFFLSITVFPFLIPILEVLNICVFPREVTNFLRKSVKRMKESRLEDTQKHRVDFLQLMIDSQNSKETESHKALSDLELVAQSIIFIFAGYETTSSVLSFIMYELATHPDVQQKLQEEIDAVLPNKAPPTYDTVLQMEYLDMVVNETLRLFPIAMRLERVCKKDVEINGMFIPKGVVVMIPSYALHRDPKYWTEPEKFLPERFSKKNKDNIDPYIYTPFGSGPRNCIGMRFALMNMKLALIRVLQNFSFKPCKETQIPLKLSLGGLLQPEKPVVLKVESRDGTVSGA
smiles,measurement,setting,value
C#CC(O)C(CC)CCCC (stereo unspecified),outcome,[1],inactive
same,outcome,[2],inactive
same,outcome,[3],inactive
same,AC50,[4],24.4 µM (active)
same,outcome,[5],inactive
same,outcome,[6],inactive
same,outcome,[7],inactive
same,outcome,[8],inactive
same,outcome,[9],inactive
CC(=O)O[C@]1(C(C)=O)CC[C@H]2[C@@H]3C=C(Cl)C4=CC(=O)[C@@H]5C[C@@H]5[C@]4(C)[C@H]3CC[C@@]21C,AC50,[1],0.00316 µM (active)
same,AC50,[2],78.7 µM (active)
same,outcome,[3],inactive
same,AC50,[4],50 µM (active)
same,AC50,[5],63.5 µM (active)
same,outcome,[6],inactive
same,AC50,[7],50 µM (active)
same,AC50,[8],36.9 µM (active)
same,outcome,[9],inactive
CC(C)OC(=O)C(C)(C)Oc1ccc(C(=O)c2ccc(Cl)cc2)cc1,outcome,[1],inactive
same,AC50,[2],28.1 µM (active)
same,outcome,[3],inactive
same,AC50,[4],63.3 µM (active)
same,outcome,[5],inactive
same,outcome,[6],inactive
same,outcome,[7],inactive
same,outcome,[8],inactive
same,AC50,[9],3.85 µM (active)
C=CCCCCCCCCCCCC,outcome,[1],inactive
same,AC50,[2],50 µM (active)
same,outcome,[3],inactive
same,outcome,[4],inactive
same,outcome,[5],inactive
same,outcome,[6],inactive
same,outcome,[7],inactive
same,outcome,[8],inactive
same,outcome,[9],inactive
CCCCCCC(C=O)=Cc1ccccc1,outcome,[1],inactive
same,outcome,[2],inactive
same,outcome,[3],inactive
same,AC50,[4],15.9 µM (active)
same,outcome,[5],inactive
same,outcome,[6],inactive
same,outcome,[7],inactive
same,outcome,[8],inactive
same,outcome,[9],inactive
CC(=O)CC(c1ccccc1)c1c(O)c2ccccc2oc1=O (stereo unspecified),outcome,[1],inactive
same,outcome,[2],inactive
same,outcome,[3],inactive
same,AC50,[4],29.7 µM (active)
same,AC50,[5],5.47 µM (active)
same,outcome,[6],inactive
same,outcome,[7],inactive
same,AC50,[8],73.8 µM (active)
same,outcome,[9],inactive
Cc1ccc(C(C)(C)C)c(O)c1,outcome,[1],inactive
same,AC50,[2],25.6 µM (active)
same,outcome,[3],inactive
same,outcome,[4],inactive
same,outcome,[5],inactive
same,outcome,[6],inactive
same,outcome,[7],inactive
same,outcome,[8],inactive
same,outcome,[9],inactive
Nc1nc(Cl)nc2c1ncn2[C@H]1C[C@H](O)[C@@H](CO)O1,outcome,[1],inactive
same,AC50,[2],0.715 µM (active)
same,outcome,[3],inactive
same,AC50,[4],1.22 µM (active)
same,AC50,[5],2.05 µM (active)
same,AC50,[6],1 µM (active)
same,AC50,[7],1.07 µM (active)
same,AC50,[8],0.879 µM (active)
same,AC50,[9],1.41 µM (active)
CCCCC(CC)COP(=O)(OCC(CC)CCCC)OCC(CC)CCCC (stereo unspecified),outcome,[1],inactive
same,AC50,[2],24.6 µM (active)
same,outcome,[3],inactive
same,AC50,[4],8.38 µM (active)
same,AC50,[5],7.79 µM (active)
same,outcome,[6],inactive
same,outcome,[7],inactive
same,AC50,[8],19.3 µM (active)
same,outcome,[9],inactive
O=C(NS(=O)(=O)/C=C/c1cccs1)c1ccc(F)cc1Br,outcome,[1],inactive
same,outcome,[3],inactive
same,outcome,[4],inactive
same,AC50,[5],13 µM (active)
same,outcome,[6],inactive
same,outcome,[7],inactive
same,AC50,[8],25.3 µM (active)
same,AC50,[9],14.1 µM (active)
Oc1ccccc1O,outcome,[1],inactive
same,outcome,[2],inactive
same,outcome,[3],inactive
same,outcome,[4],inactive
same,outcome,[5],inactive
same,outcome,[6],inactive
same,outcome,[7],inactive
same,outcome,[8],inactive
same,outcome,[9],inactive
same,outcome,[10],inactive
OCC(O)CO,outcome,[1],inactive
same,outcome,[3],inactive
same,AC50,[4],22.6 µM (active)
same,outcome,[5],inactive
same,outcome,[6],inactive
same,outcome,[7],inactive
same,outcome,[8],inactive
same,outcome,[9],inactive
CC(C)COC(=O)CCCCC(=O)OCC(C)C,outcome,[1],inactive
same,outcome,[3],inactive
same,outcome,[4],inactive
same,outcome,[5],inactive
same,outcome,[6],inactive
same,outcome,[7],inactive
same,outcome,[8],inactive
same,outcome,[9],inactive
O=C(O)CN(CC(=O)O)CC(=O)O,outcome,[1],inactive
same,outcome,[3],inactive
same,outcome,[4],inactive
same,outcome,[5],inactive
same,outcome,[6],inactive
same,outcome,[7],inactive
same,outcome,[8],inactive
same,outcome,[9],inactive
O=C1c2c(O)cccc2Cc2cccc(O)c21,outcome,[1],inactive
same,AC50,[2],18.2 µM (active)
same,outcome,[3],inactive
same,outcome,[4],inactive
same,outcome,[5],inactive
same,outcome,[6],inactive
same,outcome,[7],inactive
same,outcome,[8],inactive
same,outcome,[9],inactive
same,outcome,[10],inactive
O=Cc1ccccc1C=O,outcome,[1],inactive
same,outcome,[3],inactive
same,AC50,[4],23.3 µM (active)
same,outcome,[5],inactive
same,outcome,[6],inactive
same,outcome,[7],inactive
same,outcome,[8],inactive
same,outcome,[9],inactive
CCCCC(CC)COC(=O)CCCCCCCC(=O)OCC(CC)CCCC (stereo unspecified),outcome,[1],inactive
same,outcome,[2],inactive
same,outcome,[3],inactive
same,AC50,[4],30.9 µM (active)
same,outcome,[5],inactive
same,outcome,[6],inactive
same,outcome,[7],inactive
same,outcome,[8],inactive
same,outcome,[9],inactive
same,outcome,[10],inactive
COc1ccc(C(=O)Nc2nc3ccccc3c(NCc3ccccc3)c2C#N)cc1,AC50,[1],0.00721 µM (active)
same,outcome,[3],inactive
same,outcome,[4],inactive
same,AC50,[5],22.1 µM (active)
same,AC50,[6],16.7 µM (active)
same,AC50,[7],16.3 µM (active)
same,AC50,[8],20 µM (active)
same,AC50,[9],28.3 µM (active)
CO[C@@H]1COCC[C@@H]1N[C@@H]1CC[C@@](C(=O)N2CCc3ncc(C(F)(F)F)cc3C2)(C(C)C)C1,outcome,[1],inactive
same,outcome,[3],inactive
same,outcome,[4],inactive
same,outcome,[5],inactive
same,outcome,[6],inactive
same,outcome,[7],inactive
same,outcome,[8],inactive
same,outcome,[9],inactive
CC(=O)S[C@H](C(=O)N[C@H]1Cc2ccccc2[C@H]2CCC[C@@H](C(=O)O)N2C1=O)C(C)C,outcome,[1],inactive
same,outcome,[2],inactive
same,outcome,[3],inactive
same,outcome,[4],inactive
same,outcome,[5],inactive
same,outcome,[6],inactive
same,outcome,[7],inactive
same,outcome,[9],inactive
same,outcome,[10],inactive
CN(C)C(=O)NC1(c2ccccc2)CCN(CC[C@@]2(c3ccc(F)c(F)c3)CN(C(=O)c3ccccc3)CCO2)CC1,outcome,[1],inactive
same,AC50,[2],47 µM (active)
same,outcome,[3],inactive
same,outcome,[4],inactive
same,AC50,[5],2.65 µM (active)
same,outcome,[6],inactive
same,outcome,[7],inactive
same,AC50,[8],29.6 µM (active)
same,AC50,[9],47 µM (active)
same,AC50,[10],2.69 µM (active)
